In PubChem BioAssay:
Calls of active or inactive are those of the source. Unless noted, the rule behind the calls is not given here.

What was measured:
[1] = anti-His antibody binders, primary screen, artefact control for SMM control protein annotation, biochemical, small-molecule microarray, 635 nm fluorescence (AID 1128); details: anti-His Alexa647 antibody binding, higher = more signal;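 note: score merges feature fluorescence with signal-to-noise for each printed compound spot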
[2] = system: Human papillomavirus type 1a E7 protein (residues 1-88); experiment: HPV1a E7 small-molecule binders, primary screen, biochemical, small-molecule microarray, residues 1-88, 635 nm (AID 1129); details: small-molecule microarray binding, fluorescence 635 nm; higher = more signal
[3] = molecular target: Focal adhesion kinase 1 (Homo sapiens) (UniProt Q05397); experiment: small-molecule microarray binders of FAK, primary screen, biochemical, 635/667 nm fluorescence, BSA, DTT (AID 1130); details: PTK2 binding, 635 nm fluorescence, higher = more signal;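 note: composite of spot emission at 667 nm and signal to noise over triplicate slides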
[4] = system: Fibrinogen (Alexa647-labelled); experiment: fibrinogen binders on compound microarrays, profiling panel, artefact control for SMM control-protein annotation, biochemical, small-molecule microarray, 635/667 nm fluorescence (AID 1131); details: fibrinogen-A647 binding fluorescence, higher = more signal;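 note: z-score merges 667 nm fluorescence with per-spot signal-to-noise over triplicate slides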
[5] = molecular target: Follistatin (Homo sapiens) (UniProt P19883); experiment: follistatin binders on small-molecule microarrays, primary screen, biochemical, small-molecule microarray, 635/667 nm fluorescence (AID 1132); details: FST binding, 635 nm fluorescence, higher = more signal
[6] = molecular target: Fibroblast growth factor 2 (Homo sapiens) (UniProt P09038); experiment: FGF2 binders on small-molecule microarrays, primary screen, biochemical, small-molecule microarray, 635/667 nm fluorescence (AID 1133); details: small-molecule microarray binding, FGF2, fluorescence 635/667; higher = more signal
[7] = mitochondrial membrane potential change in A549 cells, profiling panel, cell-based, JC-1 fluorescence, basal, 24 h, 100 nL (AID 1138); details: higher = more signal;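 note: A549 lung adenocarcinoma cells under basal conditions with no added stimulus; test concentration not given here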
Lefty1 = Lefty1 binders on small-molecule microarrays, primary screen, biochemical, small-molecule microarray, 635/667 nm fluorescence (AID 1139); details: small-molecule microarray binding, fluorescence 635/667; higher = more signal
[8] = system: wheat germ agglutinin (Triticum aestivum), Alexa647-labelled; experiment: wheat germ agglutinin binders on compound microarrays, profiling panel, artefact control for SMM control-protein annotation, biochemical, small-molecule microarray, 635/667 nm fluorescence (AID 1140); details: WGA-A647 binding, 635 nm fluorescence, higher = more signal;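 note: score merges 667 nm feature emission with signal to noise over triplicate slides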
[9] = molecular target: Luciferin 4-monooxygenase (Photinus pyralis) (UniProt P08659); experiment: firefly luciferase enzyme inhibitors, primary screen, biochemical, luminescence, purified enzyme, 2006 set (AID 1141); details: SteadyGlo luminescence, 30 min, higher = more signal, called active from +8 up or from −8 down;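 note: cell-free assay with purified firefly luciferase at 100 ng per well in PBS; test concentration not given here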
[10] = system: Wnt5a (protein binding on small-molecule microarray); experiment: Wnt5a binders on small-molecule microarray, primary screen, biophysical, 635/667 nm fluorescence (AID 1142); details: 635 nm fluorescence, higher = more signal;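 note: fluorescence read at 667 nm with signal to noise per printed feature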
[11] = cell viability in Huh7 cells, primary screen, cytotoxicity control for HCV replication inhibitor project, CellTiter-Glo luminescence, basal, 48 h (AID 1143); details: Huh7 HCV replicon, higher = more signal, called active from +8 up or from −8 down;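 note: Huh7 hepatoma cells carrying a hepatitis C replication reporter with no stimulus; test concentration not given here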
[12] = P. aeruginosa biofilm formation inhibitors, primary screen, PAO1 strain, BacTiter-Glo luminescence, LB-PBS (AID 1144); details: 12 h, higher = more signal
[13] = CREB reporter modulators without forskolin, primary screen, cell-based, PC12, CRE-LacZ reporter, unstimulated (AID 1145); details: no forskolin, luminescence, 4.5 h, higher = more signal, called active from +8 up or from −8 down
[14] = CREB reporter modulators under forskolin, primary screen, cell-based, PC12, CRE-LacZ reporter, forskolin-stimulated (AID 1146); details: luminescence, 4.5 h, higher = more signal, called active from +8 up or from −8 down;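 note: PC12 cells with 6xCRE LacZ reporter stimulated by forskolin 10 µM; beta-galactosidase reporter signal reflecting CREB driven transcription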
[15] = molecular target: Streptavidin (Streptomyces avidinii) (UniProt P22629); experiment: streptavidin binders on small-molecule microarray, primary screen, artefact control for SMM compound annotation, biophysical, 635/667 nm fluorescence (AID 1147); details: streptavidin binding, higher = more signal;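 note: signal reflects streptavidin binding to arrayed compounds as a control protein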
[16] = small-molecule binders of probe aInhba, primary screen, biochemical, small-molecule microarray, 635/667 nm fluorescence (AID 1148); details: higher = more signal;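 note: score merges 667nm spot fluorescence with signal-to-noise for antibody binding to printed compounds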
Torsin-1A (Homo sapiens) [17] = molecular target: Torsin-1A (Homo sapiens) (UniProt O14656); experiment: torsin A binders from cell lysate, primary screen, small-molecule microarray, wild-type, 635/667 nm (AID 1149); details: COS7 hTOR1A-WT lysate, 635 nm fluorescence, higher = more signal
Torsin-1A (Homo sapiens) [18] = molecular target: Torsin-1A (Homo sapiens) (UniProt O14656); experiment: small-molecule binders of mutant TOR1A in lysate, primary screen, cell lysate, small-molecule microarray, COS7 lysate, 635/667 nm fluorescence (AID 1150); details: COS7 hTOR1A mutant lysate, 635 nm fluorescence, higher = more signal;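 note: score pools 667 nm emission and signal to noise measuring lysate protein binding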
[19] = system: Sonic hedgehog protein (Shh); experiment: small-molecule binders of Shh protein, primary screen, biochemical, small-molecule microarray, 635/667 nm fluorescence (AID 1151); details: small-molecule microarray binding, 635 nm fluorescence; higher = more signal;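 note: Shh protein binding to compounds spotted on small-molecule microarray slides; score combines spot fluorescence intensity with signal-to-noise across triplicate slides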

Streptavidin (Streptomyces avidinii), sequence (P22629 whole entry, looked up): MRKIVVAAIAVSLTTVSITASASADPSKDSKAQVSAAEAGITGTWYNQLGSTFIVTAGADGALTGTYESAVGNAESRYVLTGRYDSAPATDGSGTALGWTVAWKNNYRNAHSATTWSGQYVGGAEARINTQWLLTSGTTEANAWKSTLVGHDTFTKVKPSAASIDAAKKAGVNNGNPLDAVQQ
Torsin-1A (Homo sapiens), sequence (O14656 whole entry, looked up): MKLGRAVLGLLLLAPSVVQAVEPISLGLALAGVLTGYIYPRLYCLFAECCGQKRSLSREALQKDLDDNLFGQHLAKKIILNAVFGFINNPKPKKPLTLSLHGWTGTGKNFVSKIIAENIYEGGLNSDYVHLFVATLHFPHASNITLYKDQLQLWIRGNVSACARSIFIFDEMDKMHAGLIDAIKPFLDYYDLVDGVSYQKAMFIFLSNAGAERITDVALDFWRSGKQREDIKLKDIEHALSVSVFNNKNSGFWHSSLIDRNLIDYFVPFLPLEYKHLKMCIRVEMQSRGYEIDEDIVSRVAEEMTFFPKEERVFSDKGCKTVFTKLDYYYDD
Focal adhesion kinase 1 (Homo sapiens), sequence (Q05397 whole entry, looked up): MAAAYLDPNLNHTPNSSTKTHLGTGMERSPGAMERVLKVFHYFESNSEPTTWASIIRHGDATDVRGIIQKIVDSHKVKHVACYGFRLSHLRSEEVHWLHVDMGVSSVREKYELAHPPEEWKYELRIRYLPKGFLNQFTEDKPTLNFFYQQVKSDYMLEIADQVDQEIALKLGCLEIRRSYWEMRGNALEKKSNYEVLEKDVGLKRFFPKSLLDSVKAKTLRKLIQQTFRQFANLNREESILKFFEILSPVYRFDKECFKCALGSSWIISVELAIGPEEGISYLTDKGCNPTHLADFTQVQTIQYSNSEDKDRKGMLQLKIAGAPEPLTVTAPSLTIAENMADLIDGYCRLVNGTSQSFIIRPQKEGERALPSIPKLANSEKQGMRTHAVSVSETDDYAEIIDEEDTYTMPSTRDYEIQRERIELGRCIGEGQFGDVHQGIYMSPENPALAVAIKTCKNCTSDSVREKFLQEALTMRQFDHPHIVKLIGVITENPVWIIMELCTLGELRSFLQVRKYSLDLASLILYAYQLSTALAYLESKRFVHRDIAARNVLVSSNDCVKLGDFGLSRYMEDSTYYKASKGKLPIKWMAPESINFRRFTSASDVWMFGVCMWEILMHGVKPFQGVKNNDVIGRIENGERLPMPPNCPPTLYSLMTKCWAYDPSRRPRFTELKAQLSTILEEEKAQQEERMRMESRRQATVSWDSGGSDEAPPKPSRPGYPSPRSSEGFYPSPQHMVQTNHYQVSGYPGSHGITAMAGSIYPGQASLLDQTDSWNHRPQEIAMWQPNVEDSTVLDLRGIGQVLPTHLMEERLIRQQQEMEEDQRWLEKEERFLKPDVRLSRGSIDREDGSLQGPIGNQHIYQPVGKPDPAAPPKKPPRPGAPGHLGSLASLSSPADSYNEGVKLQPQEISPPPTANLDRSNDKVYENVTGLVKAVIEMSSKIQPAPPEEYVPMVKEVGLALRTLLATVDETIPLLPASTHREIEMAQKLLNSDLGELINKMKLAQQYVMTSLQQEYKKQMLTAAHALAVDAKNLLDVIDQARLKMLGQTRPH
Follistatin (Homo sapiens), sequence (P19883 whole entry, looked up): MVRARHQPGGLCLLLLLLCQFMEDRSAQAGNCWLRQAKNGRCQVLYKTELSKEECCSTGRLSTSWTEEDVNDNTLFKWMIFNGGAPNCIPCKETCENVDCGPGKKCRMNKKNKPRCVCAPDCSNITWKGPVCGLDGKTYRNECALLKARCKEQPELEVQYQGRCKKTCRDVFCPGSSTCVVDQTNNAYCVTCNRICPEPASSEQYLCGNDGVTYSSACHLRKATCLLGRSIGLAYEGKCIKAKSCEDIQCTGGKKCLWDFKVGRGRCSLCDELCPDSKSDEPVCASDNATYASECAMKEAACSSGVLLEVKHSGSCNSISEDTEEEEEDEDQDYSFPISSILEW
Fibroblast growth factor 2 (Homo sapiens), sequence (P09038 whole entry, looked up): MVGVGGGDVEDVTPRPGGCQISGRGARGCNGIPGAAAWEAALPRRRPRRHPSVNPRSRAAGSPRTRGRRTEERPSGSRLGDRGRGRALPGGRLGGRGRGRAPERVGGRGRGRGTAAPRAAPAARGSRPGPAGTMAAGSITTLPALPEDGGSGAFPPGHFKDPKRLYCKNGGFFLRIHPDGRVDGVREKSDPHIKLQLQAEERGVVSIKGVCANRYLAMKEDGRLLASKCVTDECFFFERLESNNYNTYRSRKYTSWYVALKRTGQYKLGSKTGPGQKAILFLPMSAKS
Luciferin 4-monooxygenase (Photinus pyralis), sequence (P08659 whole entry, looked up): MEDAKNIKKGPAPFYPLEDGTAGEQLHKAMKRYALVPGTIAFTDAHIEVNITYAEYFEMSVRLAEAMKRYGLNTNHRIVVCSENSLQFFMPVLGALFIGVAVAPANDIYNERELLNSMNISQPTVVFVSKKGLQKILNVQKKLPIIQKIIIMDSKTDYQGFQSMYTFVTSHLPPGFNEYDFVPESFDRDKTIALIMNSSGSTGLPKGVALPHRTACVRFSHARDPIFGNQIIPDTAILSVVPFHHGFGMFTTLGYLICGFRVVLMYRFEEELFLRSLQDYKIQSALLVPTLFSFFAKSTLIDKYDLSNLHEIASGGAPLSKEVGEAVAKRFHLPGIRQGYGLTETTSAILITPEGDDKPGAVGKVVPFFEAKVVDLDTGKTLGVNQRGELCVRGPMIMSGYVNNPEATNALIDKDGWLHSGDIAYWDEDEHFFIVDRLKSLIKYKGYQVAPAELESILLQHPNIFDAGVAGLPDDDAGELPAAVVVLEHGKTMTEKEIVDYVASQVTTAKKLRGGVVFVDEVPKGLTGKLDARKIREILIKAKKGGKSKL

Compound	composite z-score [1]	composite z-score [2]	composite z-score [3]	composite z-score [4]	composite z-score [5]	composite z-score [6]	z-score [7]	composite z-score (Lefty1)	composite z-score [8]	z-score [9]	composite z-score [10]	z-score [11]	z-score [12]	z-score [13]	z-score [14]	composite z-score [15]	composite z-score [16]	composite z-score (Torsin-1A (Homo sapiens) [17])	composite z-score (Torsin-1A (Homo sapiens) [18])	composite z-score [19]
C=CCOC(=O)[C@@H]1[C@H]2C(=O)O[C@H](c3ccccc3)[C@H](c3ccccc3)N2[C@H](c2ccc(OCCOC(=O)[C@H]3C[C@H]4C(=O)NCC(=O)N4[C@H]3c3ccc(O)cc3)cc2)[C@@]12C(=O)Nc1ccc(I)cc12	1.24	1.19	0.701	0.732	1.27	1.39	-1.1	1.06	0.665	-0.483 (inactive)	0.266	-0.199 (inactive)	0.22 (inactive)	-0.394 (inactive)	-0.732 (inactive)	0.868	-0.0163	1.11	0.854	1.81
CCCCC(=C=CC[C@@H](O)c1cccc(OCCO)c1)CCO	-0.378	-0.437	-0.0962	0.449	0.242	0.154	0.613	0.448	0.771	-0.656 (inactive)	0.0999	-0.562 (inactive)	-0.564 (inactive)	3.5 (inactive)	-0.468 (inactive)	1.42	-0.188	-1.33	-0.828	0.364
COCCOC(=O)N1C(=O)[C@@]2(c3cc(C#CCCO)ccc31)[C@H](c1ccc(O)cc1)N1[C@H](c3ccccc3)[C@H](c3ccccc3)OC(=O)[C@H]1[C@@H]2C(=O)N1CCc2cc(OC)c(OC)cc2C1	0.432	1.25	0.514	0.81	1.36	1.59	0.257	1.36	1.03	0.298 (inactive)	0.565	0.0501 (inactive)	-0.883 (inactive)	-0.0647 (inactive)	-1.05 (inactive)	0.354	0.628	1.07	0.761	1.32
COC(=O)[C@@]1(Cc2ccc(F)cc2)[C@H]2c3cc(C(=O)N(C)C)n(CCn4cc([N+](=O)[O-])nc4C)c3C[C@H]2CN1C(=O)c1ccccc1	1.07	1.11	1.45	0.835	-0.394	-0.776	0.608	-1.07	0.288	0.984 (inactive)	0.453	0.278 (inactive)	-0.0864 (inactive)	-0.761 (inactive)	0.17 (inactive)	0.0438	0.234	-0.0611	0.373	-0.755
COC(=O)[C@]1(CO)N=C(c2ccc(OCCCO)cc2)O[C@@H]1c1ccccc1CN=[N+]=[N-]	0.477	0.286	0.1	-0.353	0.996	0.435	-0.232	0.341	-0.342	-0.676 (inactive)	-0.0408	-0.394 (inactive)	1.34 (inactive)	0.643 (inactive)	0.224 (inactive)	-0.447	-0.154	-0.208	0.518	0.583
O=C1NC(=O)C2C1C=CC(C(O)c1ccc(F)cc1)N2Nc1ccccn1 (stereo not given)	0.842	0.399	0.113	0.796	0.269	0.0568	-0.108	-0.269	0.118	-0.855 (inactive)	-0.138	0.74 (inactive)	-1.36 (inactive)	-0.136 (inactive)	0.0662 (inactive)	-0.0345	-0.0645	0.286	0.0123	0.123
CO[C@H]1O[C@H](CO)[C@@H](OC(=O)Nc2ccc3c(c2)OCO3)[C@@H]2OC(=O)[C@@H](Cc3ccccc3)C/C=C/C[C@H](Cc3ccccc3)C(=O)O[C@@H]12	2.53	1.18	0.458	0.659	0.974	0.684	2.76	0.433	0.214	-1.01 (inactive)	0.465	-2.26 (inactive)	0.293 (inactive)	0.951 (inactive)	-0.601 (inactive)	0.294	0.24	-0.0548	0.266	1.32
COC(=O)Cn1c(C(=O)N(C)C)cc2c1C[C@H]1CN(C(=O)c3ccccc3)[C@@](Cc3ccc(OC)cc3)(C(=O)OC)[C@@H]21	0.817	0.845	0.263	0.605	0.371	-0.159	0.834	-0.351	0.86	0.923 (inactive)	1.09	-1.99 (inactive)	0.655 (inactive)	0.966 (inactive)	0.353 (inactive)	0.896	0.438	0.244	0.0985	-0.333
C=CCC(OC(C)=O)[C@@H]1[C@@H](N(Cc2cccc3ccccc23)C(=O)c2ccc(C)cc2)c2cc(OCCCO)ccc2N1C(=O)c1ccc2ccccc2n1 (stereo not given in full)	-0.24	0.098	0.348	0.682	0.584	0.0013	0.644	0.644	0.391	-1.05 (inactive)	0.0305	-0.846 (inactive)	-0.106 (inactive)	0.642 (inactive)	0.154 (inactive)	0.2	0.0664	-0.0107	0.121	0.709
CCCCC(O)C1C=CC2C(=O)N(C)C(=O)C2N1Nc1ccccc1 (stereo not given)	1.86	0.603	0.383	0.416	0.0471	-0.614	-0.771	-0.291	0.0187	0.16 (inactive)	0.0991	0.898 (inactive)	-0.556 (inactive)	-0.14 (inactive)	0.721 (inactive)	0.264	0.106	0.29	0.0531	-0.768
C#CCN(C/C=C/c1ccccc1)[C@H](CO[Si](C)(C)C(C)(C)C)c1ccccc1	0.953	-0.786	0.329	-0.759	-0.0993	-0.187	-2.21	0.178	-0.0631	0.43 (inactive)	-0.276	-0.832 (inactive)	0.221 (inactive)	-0.0487 (inactive)	-0.626 (inactive)	-0.531	-0.0719	-0.805	-0.239	0.0896
C=C(CC1([C@@H](NP(=O)(c2ccccc2)c2ccccc2)[C@H]2C[C@@H]2CCN(C(=O)OCC)S(=O)(=O)c2ccc(C)cc2)CC1)c1ccccc1	1.74	1.22	1.15	0.781	0.712	-0.804	0.782	-0.162	0.593	2.49 (inactive)	0.302	-3.37 (inactive)	0.83 (inactive)	-0.196 (inactive)	0.108 (inactive)	1.27	0.199	-0.423	0.0999	-1.18
